Laboratory results from the supplement of paper PMC6089552.
Hit rate of the full screen: of about 3,200 compounds, about 300 (9.4%) showed activity. Only a selection was taken, and actives are over-represented in it overall.

Tested on: A673/TR/shEF
Assay: cell viability (LOESS-normalised, relative to median of negative controls) (log2 ratio); higher = more viable cells (less compound effect), active = hit call of the paper (over 3 MAD below the median)
Conditions: treatment time: 72 h
Procedure, shortened: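 Viability of A673/TR/shEF Ewing sarcoma cells was determined by CellTiter-Glo luminescence. The cells, at 1,500 per well in 384-well plates, were grown with or without doxycycline from 24 h before compound addition to switch on EWS-FLI1 shRNA knockdown, then exposed for three days to library compounds at two or more concentrations or to DMSO controls. Signals were LOESS-corrected plate by plate, normalised to the negative-control median and log2-transformed.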

[1] = 0.25 µM, library screen: screen1, EWS-FLI1 expression: high (no doxycycline)
[2] = 0.25 µM, library screen: screen1, EWS-FLI1 expression: low (doxycycline-induced shRNA knockdown)
[3] = 2.5 µM, library screen: screen1, EWS-FLI1 expression: high (no doxycycline)
[4] = 2.5 µM, library screen: screen1, EWS-FLI1 expression: low (doxycycline-induced shRNA knockdown)
[5] = 0.25 µM, library screen: screen2, EWS-FLI1 expression: high (no doxycycline)
[6] = 0.25 µM, library screen: screen2, EWS-FLI1 expression: low (doxycycline-induced shRNA knockdown)
[7] = 2.5 µM, library screen: screen2, EWS-FLI1 expression: high (no doxycycline)
[8] = 2.5 µM, library screen: screen2, EWS-FLI1 expression: low (doxycycline-induced shRNA knockdown)

Measured: cell viability (log2)

O=c1cccc2c([C@H]3Oc4cc(O)cc(O)c4C[C@H]3O)cc(O)c(O)c2c1O
inactive: [1] 0.06 | [2] 0.00163 | [3] 0.108 | [4] 0.0999

N#C/C(=C\c1cc(Cl)cc(Cl)c1)c1cccnc1
inactive: 0.025 µM, library screen: screen1, EWS-FLI1 expression: high (no doxycycline) 0.0512 | 0.025 µM, library screen: screen1, EWS-FLI1 expression: low (doxycycline-induced shRNA knockdown) 0.0254 | [1] 0.126 | [2] 0.0849 | [3] 0.0839 | [4] 0.0837 | 25 µM, library screen: screen1, EWS-FLI1 expression: high (no doxycycline) -0.0133 | 25 µM, library screen: screen1, EWS-FLI1 expression: low (doxycycline-induced shRNA knockdown) 0.21

CC(C)c1ccc2c(c1)CC[C@@]1(C)[C@](C)(C(N)=O)CCC[C@]21C
inactive: [1] 0.0259 | [2] 0.0473 | [3] 0.108 | [4] 0.0563

CC(=O)O[C@H]1CC[C@@]2(C)C(CC[C@]3(C)C2CC=C2C4CC(C)(C)CC[C@]4(C)CCC23C)C1(C)C (stereo partly drawn)
inactive: [1] 0.05 | [2] 0.112 | [3] 0.0854 | [4] 0.111

COc1ccc(OC)c(CN2CCN(Cc3ccccc3OC)CC2)c1
inactive: [1] 0.101 | [2] 0.0584 | [3] 0.0952 | [4] 0.0149

COc1ccc(OC)c(CN2CCN(Cc3cc(OC)c(OC)cc3OC)CC2)c1
active: [1] -0.103
inactive: [2] 0.113 | [3] 0.0261 | [4] -0.0111

COc1ccc(OC)c(CN2CCN(Cc3ccc(OC)c(OC)c3)CC2)c1
inactive: [1] 0.114 | [2] 0.0365 | [3] 0.174 | [4] 0.0479

COc1ccc(CN2CCN(Cc3ccc(OC)c(OC)c3OC)CC2)c(OC)c1
inactive: [1] 0.0664 | [2] 0.0443 | [3] 0.0638 | [4] 0.0995

Cc1ccc(S(=O)(=O)N[C@@H](Cc2ccccc2)C(=O)CCl)cc1
inactive: [5] 0.00163 | [6] 0.0223 | [7] 0.0887 | [8] 0.111

O=C(N[C@@H](Cc1ccccc1)C(=O)CCl)OCc1ccccc1
active: [7] -0.218
inactive: [5] 0.163 | [6] 0.156 | [8] 0.0216

CC(C)[C@H](NC(=O)OCc1ccccc1)C(=O)N[C@H](C=O)Cc1ccccc1
inactive: [5] 0.0586 | [6] 0.0917 | [7] 0.108 | [8] 0.155
